This passage reports Potency and activity change, positive = activation results from PubChem BioAssay (Tox21).

Structures are written as SMILES. “And” between values parts separate entries of the source, which are not always exact repeats. Identical values can stand only once. Inconclusive results are not listed. The source holds several records for some structures; these can differ, active in one and inactive in another. The source made the active and inactive calls. Unless noted, calls come from the whole dose curve; as a rule, active = well fitted curve in the direction sought with a large enough effect in the repeat runs; inconclusive = weak or mixed curves; inactive = no such curve, though single readings can be large; an effect the other way counts as inactive or inconclusive.

Assay [1] is described as follows: qHTS assay to identify small molecule agonists of the constitutive androstane receptor (CAR) signaling pathway - cell viability counter screen (AID 1224836). Note: nearly all actives have a fitted effect of over 45% in size. Note: potency is the fitted concentration of half-maximal effect. The gist of the method:
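Fluorescence from CellTiter-Fluor indicates live cells after 23 h exposure. The human hepatoma line expresses hCAR and a CYP2B6-2.2kb reporter. Incubation medium contains 0.75 uM PK11195 (final).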

Assay [2] can be described thus: qHTS assay to identify small molecule antagonists of the constitutive androstane receptor (CAR) signaling pathway - cell viability counter screen (AID 1224837). Note: nearly all actives have a fitted effect of over 45% in size. Note: potency is the fitted concentration of half-maximal effect. The essentials: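 To flag cytotoxic false antagonists, HepG2 hCAR/CYP2B6-2.2kb cells were treated 23 hr with 15-concentration compound series and 50 nM CITCO at 37 C/5% CO2; CellTiter-Fluor fluorescence was the measured end point.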

Assay [3] has as its target Nuclear receptor subfamily 1 group I member 3 (Homo sapiens) (UniProt Q14994). As to the kind of experiment: qHTS assay to identify small molecule antagonists of the constitutive androstane receptor (CAR) signaling pathway (AID 1224838).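 Note: HepG2 cells stably expressing hCAR with CYP2B6 luciferase reporter stimulated by CITCO; nearly all actives have a fitted effect of over 40% in size.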 Note: potency is the fitted concentration of half-maximal effect. The gist of the method:
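Human hepatoma HepG2 cells expressing hCAR and a CYP2B6 promoter (2.2 kb) luciferase construct; compound titration (15 points) with 50 nM CITCO final, 24 h at 37 C/5% CO2; luminescence via ONE-Glo after 30 min at room temperature.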

Assay [4] in a line: qHTS assay to identify small molecule antagonists of the estrogen related receptor signaling pathway with the pleiotropic PPARgamma coactivator (PGC) from Tox21 10K library - cell viability counter screen (AID 1224840; active = well fitted cell-killing curve with a large enough effect in the repeat runs, not every such curve was filed as active; note: nearly all actives have a fitted effect of over 40% in size; note: potency is the fitted concentration of half-maximal effect). The gist of the method: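 Seeded PGC/ERR cells (2,000/well, 6 h, 37 C/5% CO2) get compound by pin tool; 17.5 h incubation at 37 C; CellTiter-Fluor added, 30 min, fluorescence measured.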

Assay [5] can be described thus: qHTS assay to identify small molecule agonists of the hypoxia (HIF-1) signaling pathway - cell viability counter screen (AID 1224844; calls by dose curve; note: nearly all actives have a fitted effect of over 50% in size; note: potency is the fitted concentration of half-maximal effect). The gist of the method: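 HRE-bla ME-180; 0.5% dFBS; cpd 17 h, 37C, 5% CO2; CellTiter-Glo lum., 30 min RT, post-FRET read, same wells.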
Assay [6] can be described thus: qHTS assay to identify small molecule agonists of H2AX (AID 1224845; active = well fitted activation curve with a large enough effect in the signal ratio in the repeat runs, not every such curve was filed as active; the % refers to the signal ratio; note: % is set by controls: 0 for no effect and ±100 for the full control effect). The essentials: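 Wild-type CHO-K1 cells plated overnight, then exposed 3 hr at 37C to compounds at 15 concentrations (0.76% DMSO). Lysed, then HTRF anti-pH2AX(S139)-cryptate/anti-H2AX-d2 detection after 24 hr at room temperature; emissions 665 and 620 nm.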
Assay [7] is described as follows: qHTS assay to identify small molecule agonists of H2AX - cell viability counter screen (AID 1224847; calls by dose curve; note: nearly all actives have a fitted effect of over 30% in size; note: potency is the fitted concentration of half-maximal effect). The essentials: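 Viability of CHO-K1 (wild type) cells after 3 hr compound exposure was measured by CellTiter-Glo luminescence.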
Assay [8] can be described thus: qHTS RealTime-Glo MT Cell Viability Assay in HepG2 cells - 24 hour (AID 1224867). Note: nearly all actives have a fitted effect of over 50% in size. Note: potency is the fitted concentration of half-maximal effect. The essentials: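 Cell number in HepG2 cultures estimated from NanoLuc luminescence generated by metabolic reduction of a prosubstrate by living cells. The homogeneous, nonlytic format allowed repeated reads at 0, 8, 16, 24, 32 and 40 h of compound exposure.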
A short description of assay [9]: qHTS RealTime-Glo MT Cell Viability Assay in HEK293 cells - 32 hour (AID 1224868). Note: nearly all actives have a fitted effect of over 50% in size. Note: potency is the fitted concentration of half-maximal effect. The gist of the method:
(§1)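 Homogeneous bioluminescent viability format in HEK293 cells (600 cells/well). Following 5 h at 37 C/5% CO2, 23 nL compound was pintooled; the signal was measured repeatedly during 40 h incubation.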

Assay [10] can be described thus: A CellTox Green Cytotoxicity Assay to monitor cytotoxicity in HEK293 cells - 0 hour (AID 1224869). Note: % is set by controls: 0 for no effect and ±100 for the full control effect; nearly all actives have a fitted effect of over 50% in size. The gist of the method:
(§2)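 Tox21 screen in HEK293: membrane-impermeant cyanine dye fluoresces on binding dead-cell DNA; compound pinned 5 h post-seeding, plates held at 37 C, signal read repeatedly through 40 h.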

The nature of assay [11]: qHTS RealTime-Glo MT Cell Viability Assay in HepG2 cells - 40 hour (AID 1224870). Note: nearly all actives have a fitted effect of over 50% in size. Note: potency is the fitted concentration of half-maximal effect. The essentials: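 HepG2 cells mixed with RealTime-Glo MT reagents (NanoLuc plus cell-permeant prosubstrate) were seeded at 600 cells/well, incubated 5 h at 37 C/5% CO2, then pinned with compounds in DMSO; nonlytic luminescence tracked viability during 40 h treatment.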
Assay [12] in a line: A CellTox Green Cytotoxicity Assay to monitor cytotoxicity in HEK293 cells - 40 hour (AID 1224871). Note: nearly all actives have a fitted effect of over 45% in size. Note: potency is the fitted concentration of half-maximal effect. The gist of the method:
as §2

Assay [13] in a line: qHTS RealTime-Glo MT Cell Viability Assay in HEK293 cells - 16 hour (AID 1224872). Note: nearly all actives have a fitted effect of over 50% in size. Note: potency is the fitted concentration of half-maximal effect. The essentials: as §1
In assay [14] the target is Thyrotropin receptor (Homo sapiens) (UniProt P16473). As to the kind of experiment: qHTS assay to identify small molecule agonists of the thyroid stimulating hormone receptor (TSHR) signaling pathway (AID 1224843; calls by dose curve; note: % is set by controls: 0 for no effect and ±100 for the full control effect; nearly all actives have a fitted effect of over 45% in size). The gist of the method:
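Compounds are titrated over 15 concentrations, in triplicate, onto TSHR-HEK293 cells seeded at 800/well. Plates sit 30 min at room temperature before cAMP-d2 and anti-cAMP cryptate are added; signal is read after a further hour.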

A short description of assay [15]: qHTS assay to identify small molecule agonists of the hypoxia (HIF-1) signaling pathway (AID 1224846; active = well fitted activation curve with a large enough effect in the signal ratio in the repeat runs, not every such curve was filed as active; the % refers to the signal ratio; note: % is set by controls: 0 for no effect and ±100 for the full control effect). The essentials: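 Reporter induction in HRE-bla ME-180 cells is taken as agonism: cells sit 5 hrs after plating, receive compounds or DMSO only, incubate 17 hrs at 37C under 5% CO2, and are loaded with CCF4-AM for beta-lactamase FRET measurement.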
The target in assay [16] is Nuclear receptor subfamily 1 group I member 3 (Homo sapiens) (UniProt Q14994). As to the kind of experiment: qHTS assay to identify small molecule agonists of the constitutive androstane receptor (CAR) signaling pathway (AID 1224839).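 Note: HepG2 cells stably carrying human CAR and a CYP2B6 luciferase reporter; % is set by controls: 0 for no effect and ±100 for the full control effect; nearly all actives have a fitted effect of over 15% in size.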 The essentials:
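Stable hCAR/CYP2B6-2.2kb HepG2 line in DMEM with 10% FBS; compounds (15 concentrations) and 0.75 uM PK11195 final, 24 h at 37 C/5% CO2, then ONE-Glo luminescence after 30 min.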

Assay [17] can be described thus: qHTS assay to identify small molecule antagonists of the estrogen related receptor signaling pathway with the pleiotropic PPARgamma coactivator (PGC) from Tox21 10K library (AID 1224841; call rule not given here). The gist of the method: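 Test chemicals dissolved in DMSO were applied to pre-incubated (6 h) PGC/ERR cells at 2,000 cells/well for an 18 h, 37 C treatment; reporter luminescence was then read using One-Glo.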

Assay [18] is described as follows: qHTS assay to identify small molecule agonists of the estrogen related receptor signaling pathway with the pleiotropic PPARgamma coactivator (PGC) from Tox21 10K library (AID 1224842). Note: % is set by controls: 0 for no effect and ±100 for the full control effect; nearly all actives have a fitted effect of over 15% in size. The gist of the method: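 PGC/ERR reporter cells (NTP line) were seeded 2,000 per well, rested 6 h at 37 C/5% CO2, then pin-dosed with compounds in DMSO for 18 h at 37 C; luciferase read by One-Glo luminescence after 30 min at room temperature.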

The nature of assay [19]: qHTS assay to identify small molecule antagonists of the estrogen related receptor (ERR) signaling pathway from Tox21 library (AID 1224848). The gist of the method:
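First, 2,000 ERR cells per well were plated and held 6 h at 37 C/5% CO2. Next, compounds in DMSO were pinned in and left 18 h at 37 C. Finally, ONE-Glo was added and luminescence read after 30 min at room temperature.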

Assay [20] in a line: qHTS assay to identify small molecule agonists of the estrogen related receptor (ERR) signaling pathway from Tox21 library (AID 1224849; calls by dose curve; note: % is set by controls: 0 for no effect and ±100 for the full control effect; nearly all actives have a fitted effect of over 15% in size). Particulars: ERR reporter cell line, ONE-Glo luciferase, 18 h. The gist of the method: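 Tox21 compounds tested for ERR agonism in an NTP reporter cell line: 18 h treatment at 37 C, then ONE-Glo luminescence.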

Chain of Nuclear receptor subfamily 1 group I member 3 (Homo sapiens) (Q14994 whole entry, looked up): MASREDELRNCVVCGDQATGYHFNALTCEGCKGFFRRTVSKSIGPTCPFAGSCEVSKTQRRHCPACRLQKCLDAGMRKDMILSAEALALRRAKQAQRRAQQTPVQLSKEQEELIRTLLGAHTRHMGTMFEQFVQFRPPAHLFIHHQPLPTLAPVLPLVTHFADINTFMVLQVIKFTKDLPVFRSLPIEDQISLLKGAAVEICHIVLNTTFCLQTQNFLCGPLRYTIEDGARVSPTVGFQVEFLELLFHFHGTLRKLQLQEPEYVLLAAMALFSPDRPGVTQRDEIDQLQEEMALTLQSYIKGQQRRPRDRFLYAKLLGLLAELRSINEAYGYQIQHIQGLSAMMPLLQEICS
Chain of Thyrotropin receptor (Homo sapiens) (P16473 whole entry, looked up): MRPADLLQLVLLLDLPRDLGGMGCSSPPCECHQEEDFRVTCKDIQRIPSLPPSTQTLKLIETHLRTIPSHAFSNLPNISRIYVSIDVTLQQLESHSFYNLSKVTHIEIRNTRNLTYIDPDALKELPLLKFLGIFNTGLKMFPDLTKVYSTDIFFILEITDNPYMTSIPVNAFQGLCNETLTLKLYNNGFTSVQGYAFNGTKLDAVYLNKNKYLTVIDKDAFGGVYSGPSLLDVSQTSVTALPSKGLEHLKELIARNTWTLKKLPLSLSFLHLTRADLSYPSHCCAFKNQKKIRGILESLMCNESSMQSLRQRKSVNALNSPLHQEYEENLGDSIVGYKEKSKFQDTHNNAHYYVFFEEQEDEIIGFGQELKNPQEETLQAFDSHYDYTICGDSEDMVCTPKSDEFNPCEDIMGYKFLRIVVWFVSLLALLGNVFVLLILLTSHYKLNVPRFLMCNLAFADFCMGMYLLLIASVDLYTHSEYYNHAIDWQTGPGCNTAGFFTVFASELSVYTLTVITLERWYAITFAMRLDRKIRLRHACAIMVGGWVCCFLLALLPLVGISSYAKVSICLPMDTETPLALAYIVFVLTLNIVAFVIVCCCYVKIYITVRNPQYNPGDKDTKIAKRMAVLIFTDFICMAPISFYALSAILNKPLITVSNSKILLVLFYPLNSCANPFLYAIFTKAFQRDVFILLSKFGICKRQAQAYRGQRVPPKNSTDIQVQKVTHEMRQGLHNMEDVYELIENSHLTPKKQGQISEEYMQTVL

Turning to `CC[C@H](c1ccc(O)cc1)[C@@H](CC)c1ccc(O)cc1`, the Potency entry in [1], in assay [2], in assay [4], in assay [6], in [8] and in assay [10] was “inactive” in each case. Further, the Potency result in assay [11] and in assay [13] was “inactive” each time. Moreover, the Potency is 0.473 µM (active) in assay [3]; 54.9 µM (active) and inactive in assay [5]; 101 µM (active) and inactive in assay [7]; 27.5 µM (active) in assay [9]; 34.7 µM (active) and inactive in [12].

For the compound `NC(=O)CC[C@@H]1NC(=O)[C@H](Cc2ccccc2)NC(=O)[C@H](Cc2ccc(O)cc2)NC(=O)CCSSC[C@@H](C(=O)N2CCC[C@H]2C(=O)N[C@@H](CCCN=C(N)N)C(=O)NCC(N)=O)NC(=O)[C@H](CC(N)=O)NC1=O`, the Potency entry in assay [1], in assay [2], in assay [3], in [4], in assay [14] and in assay [5] was “inactive” each time. In addition, the Potency result in assay [6], in assay [15], in assay [7], in assay [8], in assay [9] and in [10] was “inactive” throughout. Further, the Potency entry in assay [11], in assay [12] and in assay [13] was “inactive” throughout.

Turning to `CCCCCCCCn1sc(Cl)c(Cl)c1=O`, the Potency is 30.6 µM (active) in assay [1]; 30.6 µM (active) in assay [2]; 27.3 µM (active) in [3]; 6.16 µM (active) in assay [5]; 8 µM (active) in assay [7]; 4.9 µM (active) in [8]. Further, the figures for the Potency in [9], in assay [12] and in assay [13] were 3.89 µM (active), 1.95 µM (active) and 3.47 µM (active), respectively. The Potency entry in assay [16], in [14], in assay [6] and in [10] was “inactive” each time.

On to `Cc1cc2c(cc1C(F)(F)F)N(C(=O)Nc1ccc(Oc3cccnc3C)nc1)CC2`, for which the Potency result in assay [1], in [2], in assay [3], in [16], in assay [18] and in assay [15] was “inactive” in each case. Besides, the Potency result in assay [8], in [10], in [11] and in [12] was “inactive” in each case. The Potency in assay [17] is 7.81 µM (active); in assay [7], 45.7 µM (active); in assay [19], 4.93 µM (active); in [9] it was 4.97 µM (active). In assay [20] (at 92.4 µM (top of the series) unless noted), the activity change, positive = activation is -42.2% (inactive).

As to `COC(=O)C1=C(C)NC(C)=C(C(=O)OCC(C)C)C1c1ccccc1[N+](=O)[O-]` (stereo not given), the Potency entry in [1], in assay [2], in assay [3], in assay [18], in assay [14] and in [6] was “inactive” throughout. The Potency entry in [15] and in [10] was “inactive” each time. For the same compound, the Potency was 27.3 µM (active) and inactive in assay [4]; 13.7 µM (active) and 21.1 µM (active) in [17]; 127 µM (active) and inactive in [7]; 12.2 µM (active) and 21.1 µM (active) in assay [19]; 49 µM (active) in assay [8]; 21.9 µM (active) in assay [9]. For the same compound, the Potency is 49 µM (active) and inactive in [11]; 49 µM (active) and inactive in assay [12]; 38.9 µM (active) in [13]. The activity change, positive = activation is -46.2% (inactive) in [20] (at 42.5 µM (top of the series)) and -62.2% (inactive) in assay [20] (at 92.4 µM (top of the series)).
